About 370 (0.17%) of roughly 220,000 compounds were called active.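 The calls were made as follows: active = inhibition above the mean inhibition of all tested compounds plus 3 SD, set separately per screening campaign (cut at about 2.9% in these data); inactive = the rest.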 Many of the other results were omitted from the sample, so actives are more common in it than they were.
The compounds below were run against Eukaryotic translation initiation factor 2-alpha kinase 3 (Homo sapiens) (UniProt Q9NZJ5) (assay: SEAP translation reporter rise after PERK-DD activation – CHO PERK-DD cells, SEAP luminescence, HTS, PERK inhibitor project, primary screen (AID 1416;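 also: PERK kinase domain activated by AP20187 dimerizer at 100 nM; 0% = DMSO with dimerizer and 100% = rapamycin at 8.4 µM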)). Conditions: CHO PERK-DD fusion, at 5.6 µM, active compounds read high.
Eukaryotic translation initiation factor 2-alpha kinase 3 (Homo sapiens), sequence (Q9NZJ5 whole entry, looked up, the tested form may be a part): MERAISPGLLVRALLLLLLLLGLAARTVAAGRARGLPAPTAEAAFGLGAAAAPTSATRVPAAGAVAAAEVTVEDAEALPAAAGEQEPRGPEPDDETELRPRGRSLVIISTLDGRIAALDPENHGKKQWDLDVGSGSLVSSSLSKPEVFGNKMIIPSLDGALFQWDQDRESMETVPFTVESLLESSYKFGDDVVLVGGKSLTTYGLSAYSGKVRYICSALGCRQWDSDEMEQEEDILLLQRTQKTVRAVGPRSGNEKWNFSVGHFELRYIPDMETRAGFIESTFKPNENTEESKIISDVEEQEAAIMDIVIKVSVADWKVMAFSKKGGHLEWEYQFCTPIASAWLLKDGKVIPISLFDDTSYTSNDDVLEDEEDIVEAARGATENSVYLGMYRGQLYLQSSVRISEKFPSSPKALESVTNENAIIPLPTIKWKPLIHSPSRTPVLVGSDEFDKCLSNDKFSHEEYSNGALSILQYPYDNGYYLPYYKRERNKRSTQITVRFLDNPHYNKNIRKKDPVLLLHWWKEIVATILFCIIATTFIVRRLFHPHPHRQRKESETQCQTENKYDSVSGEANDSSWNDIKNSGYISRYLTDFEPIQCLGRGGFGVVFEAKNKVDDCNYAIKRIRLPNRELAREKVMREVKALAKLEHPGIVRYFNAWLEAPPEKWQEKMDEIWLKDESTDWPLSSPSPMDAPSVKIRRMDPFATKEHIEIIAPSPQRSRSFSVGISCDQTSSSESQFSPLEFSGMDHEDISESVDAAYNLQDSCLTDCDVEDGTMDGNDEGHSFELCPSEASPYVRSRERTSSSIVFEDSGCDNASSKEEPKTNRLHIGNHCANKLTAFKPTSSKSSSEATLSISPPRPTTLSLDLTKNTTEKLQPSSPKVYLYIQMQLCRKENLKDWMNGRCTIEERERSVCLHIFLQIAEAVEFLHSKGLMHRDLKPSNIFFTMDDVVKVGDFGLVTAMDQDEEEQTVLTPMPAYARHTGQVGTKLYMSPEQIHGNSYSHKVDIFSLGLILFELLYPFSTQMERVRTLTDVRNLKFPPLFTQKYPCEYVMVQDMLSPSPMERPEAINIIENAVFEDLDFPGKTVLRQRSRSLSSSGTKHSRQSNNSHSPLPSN
`CC(=O)Nc1ccccc1NC(=O)c1cc(C)cc(C)c1` was tested, and the inhibition was 0.02% (inactive). With `O=S(=O)(Nc1ncccn1)c1ccc(NS(=O)(=O)c2cccc(Cl)c2Cl)cc1` the inhibition was 0.64% (inactive). For `O=C(COC(=O)c1cnc(Cl)c(Cl)c1)NCc1ccco1`, the inhibition was -0.25% (inactive). For `CCn1nc(C)c(CN2CCN(Cc3ccc(OC)c(C)c3C)C(CCO)C2)c1C` (stereo not drawn), the inhibition was -0.31% (inactive). In the case of `N#Cc1c(NCCO)ccc([N+](=O)[O-])c1NCCO`, the inhibition is reported as 3.54% (active). With `O=C(Nc1ccc(Cl)cc1)OCc1cc(-c2ccccc2)on1` the inhibition was 0.13% (inactive). For `O=S(=O)(NCC1OCCc2ccccc21)c1ccccc1` (stereo not drawn), the inhibition was 0.47% (inactive). `CCOCCn1c(-c2ccccc2)nc2ccccc21` was tested, and the inhibition was -1.39% (inactive). With `COc1c(N2CCN(C(=S)Nc3ccccc3F)C(C)C2)c(F)cc2c(=O)c(C(=O)O)cn(C3CC3)c12` (stereo not drawn) the inhibition was 1.87% (inactive). In the case of `Cc1ccc(C2Nc3ccccc3C(=O)N2CCN2CCNC2=O)cc1` (stereo not drawn), the inhibition is reported as 0.32% (inactive). `CC1=C(C(=O)N(C)C)C(c2ccccc2OC(F)F)NC(=O)N1` (stereo not drawn) was tested, and the inhibition was 1.73% (inactive). In the case of `Cc1cc(C)n(CC(O)CN(c2ccccc2)S(=O)(=O)c2ccc3ccccc3c2)n1` (stereo not drawn), the inhibition is reported as 0.84% (inactive). In the case of `Cc1ccc(S(=O)(=O)N(Cc2ccc(Cl)cc2)c2ccccc2C(=O)NCc2cccnc2)cc1`, the inhibition is reported as -0.82% (inactive). With `CCOC(=O)CSc1nc2sc3c(c2c(=O)[nH]1)CC(C)(C)OC3` the inhibition was 2.96% (active). With `CCOc1ccc(C(=O)NC(=S)Nc2ccc(N3CCOCC3)c(Cl)c2)cc1[N+](=O)[O-]` the inhibition was 1.74% (inactive). In the case of `CCCCc1nnc(NC(=O)CSc2nc(N)cc(=O)[nH]2)s1`, the inhibition is reported as 0.08% (inactive). `O=C(COc1ccc([N+](=O)[O-])cc1Cl)Nn1cnnc1` was tested, and the inhibition was 0.99% (inactive). In the case of `Cc1cc(NC(=O)/C=C/C(=O)N(c2ccccc2C)C(C(=O)NC2CCCC2)c2ccc(F)cc2)no1` (stereo not drawn), the inhibition is reported as 2.4% (inactive). With `CC(C)N(C(=O)CSc1nc(COc2ccccc2)nc2ccccc12)C(C)C` the inhibition was 0.48% (inactive). For `CN1CCN(c2ccc(NC(=O)c3ccc4c(c3)[nH]c(=O)n4Cc3ccc(F)cc3)cc2)CC1`, the inhibition was 0.51% (inactive). In the case of `Cc1ccc(Oc2cnn(-c3ccccc3)c(=O)c2Br)cc1`, the inhibition is reported as 2.99% (active). `CN(C)S(=O)(=O)c1ccc(NC(=O)N2CCOCC2)cc1` was tested, and the inhibition was 0.79% (inactive). `COC(OC)c1ccnc(SCc2ccccc2Cl)n1` was tested, and the inhibition was 1.69% (inactive). With `COc1ccc(-n2c(C)nc3c(cnn3-c3ccccc3)c2=O)cc1` the inhibition was -0.16% (inactive). `O=C(C1CCCN1S(=O)(=O)c1ccc(Br)cc1)N1CCOCC1` (stereo not drawn) was tested, and the inhibition was 1.24% (inactive). In the case of `CN1CCN(CCC(=O)N/N=C/C=C2\N(C)c3ccccc3C2(C)C)CC1`, the inhibition is reported as 0.12% (inactive). In the case of `COc1ccccc1Cn1c(C)nnc1-c1cnn(C)c1N`, the inhibition is reported as 0.89% (inactive). For `S=c1[nH]nc(COc2ccccc2)n1-c1ccccc1`, the inhibition was 0.99% (inactive). `COC(=O)c1cc2n(n1)CCCNC2=O` was tested, and the inhibition was 0.06% (inactive). `O=C1c2ccccc2C(=O)c2c1cccc2N1CCN(CCO)CC1` was tested, and the inhibition was -0.7% (inactive). For `CC(CC(=O)Nc1ccccc1)n1ccnc1` (stereo not drawn), the inhibition was 0.1% (inactive). With `COc1ccc([N+](=O)[O-])cc1N(CC(O)Cn1nnc2ccccc21)S(=O)(=O)c1ccc(C)cc1` (stereo not drawn) the inhibition was -0.77% (inactive). `CC(C)CCSc1ncnc2c1oc1nc3c(cc12)COC(C)(C)C3` was tested, and the inhibition was -0.1% (inactive). In the case of `CCOC(=O)CN1C(=O)N[C@@H](c2ccc(Br)cc2)C(C(C)=O)=C1C`, the inhibition is reported as 0.08% (inactive). `COc1ccc(CC(NC(C)=O)C(=O)NC2CCN(C(=O)c3ccc(OC)c(OC)c3)CC2)cc1OC` (stereo not drawn) was tested, and the inhibition was 0.49% (inactive). `CC(CO)(CO)NC(=O)c1ccc(=O)[nH]n1` was tested, and the inhibition was 1.5% (inactive). For `CCOc1ccc(S(=O)(=O)Nc2nccs2)cc1`, the inhibition was 1.47% (inactive). With `COc1ccc2[nH]c3ccc(OC)cc3c2c1` the inhibition was -0.09% (inactive). With `Cc1cccc(N2CCN(c3ccc(NC(=O)/C=C\C(=O)O)cc3)CC2)c1` the inhibition was 0.1% (inactive). With `Cc1ccccc1C(=O)Nc1ccc(N2CCCCCC2)cc1` the inhibition was -0.25% (inactive). For `Cn1c(=O)c2cc(S(=O)(=O)NCCC(=O)Nc3ccc(F)cc3F)ccc2n(C)c1=O`, the inhibition was 2.78% (inactive). With `CCOC(=O)C1=C(C)N=C2c3ccccc3C(=O)C2C1c1ccc(Br)cc1` (stereo not drawn) the inhibition was 0.04% (inactive). For `O=[N+]([O-])c1ccc2c(c1)C(N1CCOCC1)/C(=C/C1(O)CCCCC1)O2` (stereo not drawn), the inhibition was -1.29% (inactive). For `O=[N+]([O-])c1ccc2c(c1)C(O)n1nc(-c3ccccc3)nc1S2` (stereo not drawn), the inhibition was 1.41% (inactive). For `COc1ccccc1N=C(C)C1=C(O)COC1=O`, the inhibition was 0.22% (inactive). `O=c1c2sccc2nc(SCc2cc(=O)n3ccccc3n2)n1-c1ccc(Br)cc1` was tested, and the inhibition was -1.2% (inactive). For `Cc1c(C=O)n(C)n(-c2ccccc2)c1=O`, the inhibition was 0.28% (inactive). `Cc1ccc2cc(C)c(N3CCC(C)CC3)nc2c1` was tested, and the inhibition was 1.08% (inactive). With `Cc1cc(/C=N/NC(=O)CC2(C)OCCO2)c(C)n1-c1ccc(Cl)c(Cl)c1` the inhibition was -0.35% (inactive). In the case of `CCCS(=O)(=O)N1CCC(CCOc2ccccc2)(C(=O)OCC)CC1`, the inhibition is reported as -0.64% (inactive). For `COCCNC(=S)N1CCC(NC(=O)C23CC4CC(CC(C4)C2)C3)CC1`, the inhibition was -0.41% (inactive). For `CC(=O)c1cc2c(cc1NC(=O)CN1CCCCCC1)OCO2`, the inhibition was -1.22% (inactive). With `Cc1c(C(=O)N(Cc2ccccc2)Cc2cccnc2)cnn1-c1ccc(F)cc1` the inhibition was -0.72% (inactive). `O=[N+]([O-])c1ccc(NCCCO)c(C(F)(F)F)c1` was tested, and the inhibition was 0.52% (inactive). `CC(C)CNC(=O)C(=O)Nc1ccc(N(C)C)cc1` was tested, and the inhibition was 0.89% (inactive). For `CC(=O)NCc1ccc(S(=O)(=O)NC2CCN(Cc3ccccc3)CC2)cc1`, the inhibition was 1.04% (inactive). In the case of `CCC1(C)Cc2c(sc3nc(SC)[nH]c(=O)c23)CO1` (stereo not drawn), the inhibition is reported as -0.25% (inactive). In the case of `COC(=O)CSc1nc2c(c(C3CC=CCC3)c1C#N)CCC2` (stereo not drawn), the inhibition is reported as 0.22% (inactive). With `Cn1nccc1NC(=O)Nc1ccc(OC(F)(F)F)cc1` the inhibition was 4.03% (active). For `CCOc1ccc(/C=N/NC(=O)CSc2ccccn2)cc1O`, the inhibition was -0.92% (inactive). In the case of `O=C(CCNc1n[nH]c(=O)[nH]c1=O)N/N=C\c1ccc(Br)cc1`, the inhibition is reported as 1.9% (inactive). `CC(=O)c1cc2c(cc1N)OCO2` was tested, and the inhibition was 4.03% (active). `COc1ccc(Oc2c(Cl)cnn(-c3ccccc3)c2=O)cc1` was tested, and the inhibition was 0.39% (inactive).
